PubChem BioAssay (NCI)
Compounds without any hit were thinned out: in the full panel of roughly 83,000, 20% have a hit.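 Step 1: grow cells in 96-well plates. Step 2: add test compound at a single concentration. Step 3: incubate 48 h. Step 4: record percent growth.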 The source made the active and inactive calls. How the source made its calls: active means growth percent below 10; inactive means the rest.

Columns and labels:
Assay in all cases: NCI-60 one-dose screen, 48 h (100 = growth as untreated, 0 = no growth, -100 = all killed)
Settings in all cases: 10 µM unless noted
[1] = system: NCI-H23 lung
[2] = system: NCI-H226 lung
[3] = system: NCI-H322M lung
[4] = system: HOP-62 NSCLC
[5] = system: NCI-H460 lung
[6] = system: HOP-92 NSCLC
[7] = system: NCI-H522 lung
[8] = system: A549/ATCC NSCLC
[9] = system: 786-0 renal
[10] = system: DU-145 prostate
[11] = system: K-562 leukemia
[12] = system: MALME-3M melanoma
[13] = system: MDA-MB-231 breast
[14] = system: RXF 393 renal
[15] = system: SF-268 CNS
[16] = system: SF-295 CNS
[17] = system: SF-539 CNS
[18] = system: UACC-257 melanoma
[19] = system: M14 melanoma

Measured: growth

Cc1ccc(/C=C(\C#N)n2nnc3cc(Cl)c(Cl)cc32)cc1
active: [2] -9.44% | [6] -7.83% | [9] 5.73% | [10] 3.78% | [11] 6.41% | [13] -14.9% | [14] -33.5% | [16] -0.103% | [17] -13.1% | [19] -23%
inactive: [1] 24.8% | [3] 49.5% | [4] 33.8% | [5] 12.8% | [7] 17.3% | [8] 38.8% | [12] 44% | [15] 12% | [18] 50.3%

CN(CCCCCCCCNc1ccnc2ccccc12)Cc1ccc(-c2ccc(-c3ccc(C#N)cc3)s2)cc1
active: [2] -66.9% | [3] -66% | [4] -11.2% | [5] -76.3% | [7] -62.9% | [8] -60.7% | [9] -89.8% | [10] -67.3% | [11] -18.4% | [12] -80.7% | [13] -80.1% | [14] -86% | [15] -76.6% | [16] -64.1% | [17] -89% | [18] -38.7% | [19] -84%
inactive: [1] 21.1% | [6] 44.8%

Cc1cnc(Nc2ccc(OCCN3CCCC3)cc2)nc1NCc1ccco1
inactive: [1] 70.9% | [2] 45.8% | [3] 81.9% | [4] 60.4% | [5] 72.8% | [6] 54.8% | [7] 70.1% | [8] 76.3% | [9] 60.7% | [10] 83.8% | [11] 12.9% | [12] 105% | [13] 55.6% | [14] 48% | [15] 68.5% | [16] 84% | [17] 68.7% | [18] 96% | [19] 96.3%

COc1cc2c(cc1OC)-c1ccc3cc4c(cc3c1N(CCCN(C)C)C2)OCO4
inactive: [1] 48.7% | [2] 57.6% | [3] 51.3% | [4] 38% | [5] 14.6% | [7] 19.5% | [8] 20.2% | [9] 35% | [10] 38.9% | [11] 20.6% | [12] 58.2% | [13] 36.3% | [14] 35.1% | [15] 34% | [16] 42.7% | [17] 40.2% | [18] 34.6% | [19] 33.2%
active: [6] 9.04%

O=C1C(Cl)C(c2ccccc2Cl)N1n1cnnc1 (configuration not stated)
inactive: [1] 101% | [2] 102% | [3] 93.5% | [4] 73.5% | [5] 101% | [6] 91.1% | [7] 92.9% | [8] 91.1% | [9] 97.1% | [10] 104% | [11] 102% | [12] 95.6% | [13] 94.8% | [14] 98.6% | [15] 102% | [16] 100% | [17] 85.3% | [18] 91.5% | [19] 93.1%

Cc1cc(N2CCCCC2)nc(N(CCNc2ccnc3cc(Cl)ccc23)Cc2ccccn2)n1
inactive: [1] 53.7% | [2] 63.5% | [3] 68.8% | [4] 55.6% | [5] 41.5% | [6] 30.6% | [7] 56.3% | [8] 53.9% | [9] 45.3% | [10] 61.9% | [12] 74.1% | [13] 49.6% | [14] 30.7% | [15] 71.8% | [16] 21.5% | [17] 39.2% | [18] 66.9% | [19] 45%
active: [11] 7.83%

NC(N)=N/N=C/c1ccc(Br)cc1
inactive: [1] 56.4% | [2] 72.1% | [3] 98.6% | [4] 10.2% | [5] 14.3% | [6] 49.3% | [7] 40% | [8] 34.6% | [10] 80% | [12] 45% | [13] 38.1% | [14] 70.8% | [15] 62% | [16] 48.3% | [17] 62.2% | [18] 58.6% | [19] 14.6%
active: [9] -38.3% | [11] 4.4%

CCNCCNc1cc(-c2ccc(C(F)(F)F)cc2)c(C#N)c2nc3cc(Cl)c(Cl)cc3n12
inactive: [2] 99.8%
active: [1] -76.6% | [3] -95.4% | [4] -82.4% | [5] -71.6% | [6] -83.5% | [7] -73.3% | [8] -88.4% | [9] -78% | [10] -93% | [11] -63.7% | [12] -77.9% | [13] -73.2% | [14] -96.3% | [15] -76.3% | [16] -91.2% | [17] -92.9% | [18] -85.4% | [19] -81.5%
